In all, about 55,000 compounds went through this assay and about 90 (0.2%) were called active. How the calls were made is not given here. What follows is part of a selection rich in actives, with near analogues and random picks from the rest.
Assay: growth inhibitors of anaerobic choline-fed gram-negatives, minimal medium, absorbance (AID 1963822)
Settings: Gram-negative bacterium anaerobic choline minimal medium
[1] = measured here: choline growth z-score, timepoint 1, stronger effect = lower value

Compound	z-score (stronger effect = lower value)	z-score [1]
Cc1ccc(C(C)C)c(OC(C)C(=O)Nc2onc3c2CCCC3)c1 (stereo not drawn)	-0.74 (inactive)	-0.51
COc1cc(OC)cc(N2C=C(C#N)S(=O)(=O)c3cc(F)ccc32)c1	0.71 (inactive)	0.22
O=C(COc1ccccc1)Nc1noc(-c2ccccc2)n1	-2.24 (inactive)	-0.92
Cn1cc(CN2CCC(C(=O)N3CCCC3)CC2)c2cc(Cl)ccc21	-1.08 (inactive)	-0.88
CC(C)(C)c1ccc(S(=O)(=O)NCc2nc(N)n(S(=O)(=O)c3ccc(C(C)(C)C)cc3)n2)cc1	-0.11 (inactive)	0.06
O=C1CN(Cc2ccccc2Cl)S(=O)(=O)c2ccccc2N1Cc1cccc(F)c1	0.04 (inactive)	0.04
O=S(=O)(Cc1ccccc1)N1CCCC1c1ccc(Cl)cc1 (stereo not drawn)	-0.27 (inactive)	-0.13
COc1ccccc1CNc1ncc2nc(-c3ccccc3)oc2n1	-0.72 (inactive)	-0.32
CCC(=O)NCCc1nc2cc(NC(=O)C3CCCCC3)ccc2n1C	-0.79 (inactive)	-0.11
COc1ccc(-c2noc(-c3ccc[nH]c3=O)n2)cc1OC	1.32 (inactive)	1.18
COC(=O)c1cnc(N(C)C2CCCCC2)c2ccccc12	0.22 (inactive)	-0.03
COc1ccc2nc(-n3nc(C)c4c3NC(=O)CC4c3ccsc3)sc2c1 (stereo not drawn)	-2.13 (active)	-0.51
COc1cc2[nH]c(=O)n(CCCC(=O)NCCCN3CCN(c4cccc(Cl)c4)CC3)c(=O)c2cc1OC	-0.27 (inactive)	0.11
COc1ccc(CSc2nccc3c2ccn3CC(=O)NCc2ccc3c(c2)OCO3)cc1	1.77 (inactive)	1.27
CCn1nc(C)c(CCN(C)C(=O)NCC2CCCO2)c1C (stereo not drawn)	-1.05 (inactive)	-1.68
O=C(NCCN1CCOCC1)C1CCN(c2cncnc2N2CCCCC2)CC1	0.71 (inactive)	0.79
Cc1ccc(-n2nc(N3CCCN(C(=O)C4CCC4)CC3)ccc2=O)cc1C	-0.57 (inactive)	1.18
CCC(C)(C)NC(=O)CN(C)S(=O)(=O)c1cc2c(cc1Cl)NC(=O)CO2	0.45 (inactive)	-0.29
O=C(NCCCN1CCCCC1)c1cc2n(n1)CCCN(Cc1ccc(F)cc1)C2=O	0.15 (inactive)	-0.23
CCN1CCN(S(=O)(=O)c2ccc(C)cc2C)c2cccnc21	-0.02 (inactive)	-0.19

Compound	z-score (stronger effect = lower value)	z-score [1]
COC(=O)Cn1nc2c(-c3nc(-c4ccc(Cl)cc4)no3)cccn2c1=O	-0.55 (inactive)	-1.3
Cc1ccc2c(c1)c1c(n2CC(O)CNCc2ccccc2)CCCC1 (stereo not drawn)	-2.96 (active)	-0.69
CN1CCN(S(=O)(=O)c2ccc3c(c2)C(C)(C)CN3CC(=O)N2CCCC2)CC1	1.07 (inactive)	0.91
O=S(=O)(c1ccccc1)c1ccc(N2CCN(c3ccccc3)CC2)nn1	-0.18 (inactive)	-1.06
O=c1c(S(=O)(=O)c2ccc(F)c(Cl)c2)c[nH]c2c(F)cc(Cl)cc12	-1.66 (inactive)	-1.06
CCc1ccc(NS(=O)(=O)c2cc(-c3nc(C(C)C)cs3)cs2)cc1	-0.41 (inactive)	0.54
Cn1c(=O)n(C)c2cc(CNCC(O)c3ccccc3)ccc21 (stereo not drawn)	-0.37 (inactive)	-0.32
CC(C)NC(=O)Cc1csc(NC(=O)C2CC2)n1	0.37 (inactive)	-0.55
COc1ccc(-c2cc(Oc3cccc(C(=O)NC4CCCCC4)c3)ncn2)cc1	1.55 (inactive)	1.41
COC(=O)C1=CN(C)S(=O)(=O)N=C1C	1.05 (inactive)	0.71
Cc1ccc(F)c(NS(=O)(=O)c2cc(-c3nc(C(C)(C)C)cs3)cs2)c1	0.79 (inactive)	0.58
CN(C)C(=O)c1cc2c(s1)CCC(C(=O)N(C)C)C2 (stereo not drawn)	0.34 (inactive)	0.33
O=C(Nc1ccc2c(c1)OCCO2)c1cccc(Oc2ccnc(-c3ccc(F)cc3)n2)c1	-0.1 (inactive)	0.77
Cc1ccc(-c2noc(CCn3nc(-c4ccc5c(c4)OCO5)ccc3=O)n2)cc1	1.77 (inactive)	1.44
COC(=O)c1cc(S(=O)(=O)N2CCCC2C(=O)N2CCc3ccccc32)cn1C (stereo not drawn)	-0.38 (inactive)	-0.18
O=C(NC1CC1)c1snc(-c2ccccn2)c1NC(=O)C1CC1	0.58 (inactive)	1.01
COc1ccc(NS(=O)(=O)c2cc(-c3nc(-c4ccccc4)no3)sc2C)cc1OC	0.43 (inactive)	-0.06
O=C(NCCc1cscn1)[C@H]1CSCN1C(=O)c1ccccc1	0.46 (inactive)	0.42
Cn1c(=O)n(-c2ccc(F)cc2)c2nc(-c3cccc(F)c3)nc(C(N)=O)c21	-0.47 (inactive)	0.68
